# Where a name gives a salt, the structure may show the parent alone. ± gives the standard deviation.
# Tested on: Danio rerio Tg(wt1b:EGFP) embryo, pronephros
# Test: glomerular separation, fold change vs DMSO control; higher = glomeruli further apart (abnormal)
# Conditions: 25 µM; exposure: 24-48 hpf
# Summary of the method: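 Each feature value is a fold change relative to the mean of same-day DMSO-treated embryos. Embryos of the Tg(wt1b:EGFP) zebrafish line, dechorionated, received 25 μM compound in 0.5% DMSO from 24 to 48 hpf at 28.5°C, in HEPES-buffered E3 with 0.003% PTU. Distances and angles were computed by a Fiji macro from 16 manually set reference points on maximum projections of dorsal pronephros images, and values beyond 2 SD of the feature mean were removed.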
row,Structure (SMILES),glomerular separation
1,Cc1cnc(C(=O)O)c[n+]1[O-] [Acipimox],1.01 ± 0.23
2,CC(=O)OCC(=O)[C@@]1(O)CC[C@H]2[C@@H]3CCC4=CC(=O)C=C[C@]4(C)[C@@]3(F)[C@@H](O)C[C@@]21C [Isoflupredone acetate],1.22 ± 0.63
3,Cc1oncc1C(=O)Nc1ccc(C(F)(F)F)cc1 [Leflunomide],2.27 ± 1
4,CCOC(=O)[C@H](CCc1ccccc1)N[C@H]1CCc2ccccc2N(CC(=O)O)C1=O [Benazepril hydrochloride],0.73 ± 0.18
5,Nc1nc(NC2CC2)c2ncn([C@H]3C=C[C@@H](CO)C3)c2n1 [Abacavir Sulfate],0.958 ± 0.35
6,CC(=O)c1ccc2c(c1)N(CCCN(C)C)c1ccccc1S2 [Acetopromazine maleate salt],0.953 ± 0.23
7,Cc1c(-c2ccccc2)oc2c(C(=O)OCCN3CCCCC3)cccc2c1=O [Flavoxate hydrochloride],1.17 ± 0.37
8,CCN(CC)CCCC(C)Nc1c2ccc(Cl)cc2nc2ccc(OC)cc12 (stereo not drawn) [Quinacrine dihydrochloride hydrate],0.766 ± 0.2
9,Cn1c([N+](=O)[O-])cnc1COC(N)=O [Ronidazole],0.869 ± 0.18
10,CC(C)(C)NCC(O)COc1cccc2c1CC(O)C(O)C2 (stereo not drawn) [Nadolol],0.664 ± 0.2
11,CCn1cc(C(=O)O)c(=O)c2cc(F)c(N3CCN(C)CC3)cc21 [Pefloxacine],0.997 ± 0.31
12,CC(C)(C)NC[C@H](O)c1ccc(O)c(CO)c1 [Levalbuterol hydrochloride],0.811 ± 0.27
13,c1ccc2[nH]c(-c3cscn3)nc2c1 [Tiabendazole],1.4 ± 0.65

# Source: the supplement of paper PMC7366291
